{"source": "the supplement of paper PMC8728848", "test_in_all_cases": "glycan array binding signal (z-score within array); higher = stronger binding", "settings_in_all_cases": "glycan notation: IUPAC condensed, linker removed", "key": {"[1]": {"biological_target": "Fuc(a1-2)Gal(b1-3)[Fuc(a1-4)]GlcNAc(b1-2)Man(a1-3)[Fuc(a1-2)Gal(b1-3)[Fuc(a1-4)]GlcNAc(b1-2)Man(a1-3)]Man(b1-4)GlcNAc(b1-4)GlcNAc", "how_it_was_run": "(§1)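 The binding signal is a Z-score computed within each array and averaged over linkers. Arrays of the same protein sequence at different concentrations or buffers were also averaged together. Data originate from 3228 arrays in the Consortium for Functional Glycomics database, kept only where the protein sequence was available.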"}, "[2]": {"biological_target": "Fuc(a1-2)Gal(b1-3)[Fuc(a1-4)]GlcNAc(b1-3)[Gal(b1-4)GlcNAc(b1-6)]Gal(b1-4)Glc", "how_it_was_run": "as §1"}, "[3]": {"biological_target": "Fuc(a1-2)[Gal(a1-3)]Gal(b1-3)GlcNAc", "how_it_was_run": "as §1"}, "[4]": {"biological_target": "Fuc(a1-2)[Gal(a1-3)]Gal(b1-3)GlcNAc(b1-6)GalNAc", "how_it_was_run": "as §1"}, "[5]": {"biological_target": "Fuc(a1-2)[Gal(a1-3)]Gal(b1-4)GlcNAc(b1-6)GalNAc", "how_it_was_run": "as §1"}, "[6]": {"biological_target": "Fuc(a1-3)[Gal(b1-4)]GlcNAc(b1-3)Gal(b1-4)[Fuc(a1-3)]GlcNAc", "how_it_was_run": "as §1"}, "[7]": {"biological_target": "Gal(a1-3)Gal(b1-3)GlcNAc", "how_it_was_run": "as §1"}, "[8]": {"biological_target": "Gal(a1-3)[Gal(a1-4)]Gal(b1-4)GlcNAc", "how_it_was_run": "as §1"}, "[9]": {"biological_target": "Gal(b1-2)Gal", "how_it_was_run": "as §1"}, "[10]": {"biological_target": "Gal(b1-3)GalNAc", "how_it_was_run": "as §1"}, "[11]": {"biological_target": "Gal(b1-3)GalNAc(a1-3)[Fuc(a1-2)]Gal(b1-4)GlcNAc", "how_it_was_run": "as §1"}, "[12]": {"biological_target": "Gal(b1-3)GlcNAc(b1-2)Man(a1-3)[Gal(b1-3)GlcNAc(b1-2)Man(a1-6)]Man(b1-4)GlcNAc(b1-4)[Fuc(a1-6)]GlcNAc", "how_it_was_run": "as §1"}, "[13]": {"biological_target": "Gal(b1-3)[Fuc(a1-4)]GlcNAc(b1-2)Man", "how_it_was_run": "as §1"}, "[14]": {"biological_target": "Gal(b1-4)GlcNAc(b1-2)[Gal(b1-4)GlcNAc(b1-6)]Man(a1-6)[GlcNAc(b1-4)][Gal(b1-4)GlcNAc(b1-2)[Gal(b1-4)GlcNAc(b1-4)]Man(a1-3)]Man(b1-4)GlcNAc(b1-4)[Fuc(a1-6)]GlcNAc", "how_it_was_run": "as §1"}, "[15]": {"biological_target": "Gal(b1-4)GlcNAc(b1-3)Gal(b1-4)GlcNAc(b1-2)Man(a1-3)[Gal(b1-4)GlcNAc(b1-3)Gal(b1-4)GlcNAc(b1-2)Man(a1-6)]Man(b1-4)GlcNAc(b1-4)GlcNAc", "how_it_was_run": "as §1"}, "[16]": {"biological_target": "Gal(b1-4)GlcNAc(b1-3)Gal(b1-4)GlcNAc(b1-3)[Gal(b1-4)GlcNAc(b1-3)Gal(b1-4)GlcNAc(b1-6)]GalNAc", "how_it_was_run": "as §1"}, "[17]": {"biological_target": "Gal(b1-4)GlcNAc(b1-6)[Gal(b1-3)]GalNAc", "how_it_was_run": "as §1"}, "[18]": {"biological_target": "Gal3S(b1-4)Glc", "how_it_was_run": "as §1"}, "[19]": {"biological_target": "Gal4S6S(b1-4)GlcNAc", "how_it_was_run": "as §1"}, "[20]": {"biological_target": "GalNAc(b1-3)Gal", "how_it_was_run": "as §1"}, "[21]": {"biological_target": "GalNAc(b1-4)Gal(b1-4)Glc", "how_it_was_run": "as §1"}, "[22]": {"biological_target": "GlcA(b1-3)GlcNAc", "how_it_was_run": "as §1"}, "[23]": {"biological_target": "GlcA3S(b1-3)Gal(b1-4)GlcNAc(b1-2)Man", "how_it_was_run": "as §1"}, "[24]": {"biological_target": "GlcNAc(a1-3)Gal(b1-4)GlcNAc", "how_it_was_run": "as §1"}, "[25]": {"biological_target": "GlcNAc(a1-4)Gal(b1-4)GlcNAc(b1-3)Gal(b1-4)[Fuc(a1-3)]GlcNAc(b1-3)Gal(b1-4)[Fuc(a1-3)]GlcNAc", "how_it_was_run": "as §1"}, "[26]": {"biological_target": "GlcNAc(b1-3)Gal(b1-4)GlcNAc(b1-6)[Gal(b1-3)]GalNAc", "how_it_was_run": "as §1"}, "[27]": {"biological_target": "Man(a1-2)Man(a1-3)[Man(a1-6)]Man(a1-6)[Man(a1-2)Man(a1-3)]Man(b1-4)GlcNAc(b1-4)GlcNAc", "how_it_was_run": "as §1"}, "[28]": {"biological_target": "Man(a1-2)Man(a1-6)[Man(a1-3)]Man(a1-6)[Man(a1-2)Man(a1-2)Man(a1-3)]Man(b1-4)GlcNAc(b1-4)GlcNAc", "how_it_was_run": "as §1"}, "[29]": {"biological_target": "Man(a1-3)[Man(a1-6)]Man(a1-6)[Man(a1-3)]Man", "how_it_was_run": "as §1"}, "[30]": {"biological_target": "Neu5Ac(a2-3)Gal(b1-4)GlcNAc(b1-2)Man", "how_it_was_run": "as §1"}, "[31]": {"biological_target": "Neu5Ac(a2-3)Gal(b1-4)GlcNAc(b1-2)Man(a1-3)[Neu5Ac(a2-3)Gal(b1-4)GlcNAc(b1-2)Man(a1-6)]Man(b1-4)GlcNAc(b1-4)GlcNAc", "how_it_was_run": "as §1"}, "[32]": {"biological_target": "Neu5Ac(a2-3)Gal(b1-4)GlcNAc(b1-3)Gal(b1-4)GlcNAc", "how_it_was_run": "as §1"}, "[33]": {"biological_target": "Neu5Ac(a2-3)Gal(b1-4)[Fuc(a1-3)]GlcNAc(b1-6)[Neu5Ac(a2-3)Gal(b1-3)]GalNAc", "how_it_was_run": "as §1"}, "[34]": {"biological_target": "Neu5Ac(a2-3)Gal6S(b1-4)GlcNAc", "how_it_was_run": "as §1"}, "[35]": {"biological_target": "Neu5Ac(a2-6)Gal(b1-4)GlcNAc(b1-2)Man(a1-3)[Neu5Ac(a2-6)Gal(b1-4)GlcNAc(b1-2)Man(a1-6)]Man(b1-4)GlcNAc(b1-4)[Fuc(a1-6)]GlcNAc", "how_it_was_run": "as §1"}, "[36]": {"biological_target": "Neu5Ac(a2-6)Gal(b1-4)GlcNAc(b1-2)[Neu5Ac(a2-6)Gal(b1-4)GlcNAc(b1-4)]Man(a1-3)[GlcNAc(b1-4)][Neu5Ac(a2-6)Gal(b1-4)GlcNAc(b1-2)[Neu5Ac(a2-6)Gal(b1-4)GlcNAc(b1-6)]Man(a1-6)]Man(b1-4)GlcNAc(b1-4)GlcNAc", "how_it_was_run": "as §1"}, "[37]": {"biological_target": "Neu5Ac(a2-8)Neu5Gc(a2-3)Gal(b1-4)GlcNAc", "how_it_was_run": "as §1"}}, "note": "The entries come from a sample that favours the strongest signals as a whole.", "data": [{"binder": "SSP1 (Sclerotinia sclerotiorum), XP_001584968 (protein) MGSSHHHHHHSSGLVPRGSHMSLLTTELACTSAPDQVLHLFFQDGQNILEARSPDGGNVWTTQDTIIAKDGDYNGSSMTCYYVDKDANFDNQPSIHLLYMNKDKQLTEKVKRMKGDNPIWEDAKVPDEVRKGPEQYSKLTSGSFNQGTGWNPNGSQWAYFSASKDGKMGIVEIRRTPKDPWHTETILEEKWGDELPGTALACVIGNGKIRVFLQHHDYSIILYENQNNTWHDRGTFIPKDKVQATTPLACTMTKDGSVHLFYVSKSNKIIHCTDGKKEEELINFFPGSKLGATSVENKITLFFRNLNPVNEVGTLENENGSWKHGTTVIPA", "values": [{"measurement": "glycan array binding signal (z-score)", "setting": "[1]", "result": 0.937}, {"measurement": "glycan array binding signal (z-score)", "setting": "[2]", "result": -0.405}, {"measurement": "glycan array binding signal (z-score)", "setting": "[3]", "result": 0.084}, {"measurement": "glycan array binding signal (z-score)", "setting": "[4]", "result": 7.05}, {"measurement": "glycan array binding signal (z-score)", "setting": "[5]", "result": -0.15}, {"measurement": "glycan array binding signal (z-score)", "setting": "[6]", "result": -0.07}, {"measurement": "glycan array binding signal (z-score)", "setting": "[7]", "result": 2.88}, {"measurement": "glycan array binding signal (z-score)", "setting": "[8]", "result": 2.85}, {"measurement": "glycan array binding signal (z-score)", "setting": "[9]", "result": 0.5}, {"measurement": "glycan array binding signal (z-score)", "setting": "[10]", "result": -0.111}, {"measurement": "glycan array binding signal (z-score)", "setting": "[11]", "result": 3.1}, {"measurement": "glycan array binding signal (z-score)", "setting": "[12]", "result": 5.12}, {"measurement": "glycan array binding signal (z-score)", "setting": "[13]", "result": -0.358}, {"measurement": "glycan array binding signal (z-score)", "setting": "[14]", "result": 0.197}, {"measurement": "glycan array binding signal (z-score)", "setting": "[15]", "result": 8.48}, {"measurement": "glycan array binding signal (z-score)", "setting": "[16]", "result": -0.003}, {"measurement": "glycan array binding signal (z-score)", "setting": "[17]", "result": -0.405}, {"measurement": "glycan array binding signal (z-score)", "setting": "[18]", "result": 1.38}, {"measurement": "glycan array binding signal (z-score)", "setting": "[19]", "result": -0.291}, {"measurement": "glycan array binding signal (z-score)", "setting": "[20]", "result": 2.2}, {"measurement": "glycan array binding signal (z-score)", "setting": "[21]", "result": -0.27}, {"measurement": "glycan array binding signal (z-score)", "setting": "[22]", "result": 0.484}, {"measurement": "glycan array binding signal (z-score)", "setting": "[23]", "result": -0.535}, {"measurement": "glycan array binding signal (z-score)", "setting": "[24]", "result": -0.477}, {"measurement": "glycan array binding signal (z-score)", "setting": "[25]", "result": 2.28}, {"measurement": "glycan array binding signal (z-score)", "setting": "[26]", "result": -0.156}, {"measurement": "glycan array binding signal (z-score)", "setting": "[27]", "result": -0.017}, {"measurement": "glycan array binding signal (z-score)", "setting": "[28]", "result": -0.467}, {"measurement": "glycan array binding signal (z-score)", "setting": "[29]", "result": 2.15}, {"measurement": "glycan array binding signal (z-score)", "setting": "[30]", "result": 0.612}, {"measurement": "glycan array binding signal (z-score)", "setting": "[31]", "result": -0.45}, {"measurement": "glycan array binding signal (z-score)", "setting": "[32]", "result": 0.123}, {"measurement": "glycan array binding signal (z-score)", "setting": "[33]", "result": 1.79}, {"measurement": "glycan array binding signal (z-score)", "setting": "[34]", "result": -0.085}, {"measurement": "glycan array binding signal (z-score)", "setting": "[35]", "result": -0.364}, {"measurement": "glycan array binding signal (z-score)", "setting": "[36]", "result": 0.132}, {"measurement": "glycan array binding signal (z-score)", "setting": "[37]", "result": 9.08}]}]}
